# According to PubChem BioAssay:
# Where “and” joins values, the source holds several entries; their conditions need not be identical. Equal entries are not always repeated. For some assays here: Potency and affinity values are given separately. Calls of active or inactive are those of the source. Unless noted, no stated cut-off is given here; in the data, active means inhibition above about 80%; inactive means the rest.
# How the values were obtained:
# [1] = inhibitors of Cryptococcus chitosan production, flow cytometry, Cibacron Brilliant Red staining (AID 1347148; call rule not given here;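 further: compound exposure lasted three days at 37 degrees C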); settings: Cryptococcus neoformans chitosan, stronger effect = lower value; at 10 µM unless noted
# [2] = test system: Neuropilin-2 / VEGF-C interaction (human); experiment: inhibitors of NRP2–VEGF-C binding, biochemical, microplate binding format, z-score (AID 743281; call rule not given here); settings: microplate NRP2/VEGF-C binding assay; stronger effect = lower value
# [3] = antimalarial activity against Dd2 strain (AID 2302;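 active means growth inhibition above 50% at the single 2 µM test dose, taken to imply half-maximal potency below 2 µM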;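 further: 0% = DMSO untreated growth and 100% = chloroquine plus artemisinin killed control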); settings: P. falciparum Dd2 in RBCs, LDH growth readout, 72 h; at 2 µM; stronger effect = higher value
# [4] = HepG2 cytotoxicity, primary screen, cytotoxicity control for P. falciparum antimalarial project, cell-based, ATP luminescence (AID 2303;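 active means inhibition above 50%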;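 further: 0% = DMSO wells and 100% = digitonin-killed cells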); settings: HepG2 viability, 24-48 h, at 10 µM, stronger effect = higher value
# [5] = biological target: Calcium-dependent protein kinase 1 (Plasmodium falciparum (isolate 3D7)) (UniProt P62344); experiment: PfCDPK1 kinase inhibitors, biochemical, TCAMS library (AID 1159585; cut-off not given, nearly all actives have IC50 up to about 0.98 µM;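 further: inhibitors leave more ATP so luminescence rises with inhibition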); settings: recombinant PfCDPK1, Kinase-Glo ATP depletion luminescence
# Chain of Calcium-dependent protein kinase 1 (Plasmodium falciparum (isolate 3D7)) (P62344 whole entry, looked up): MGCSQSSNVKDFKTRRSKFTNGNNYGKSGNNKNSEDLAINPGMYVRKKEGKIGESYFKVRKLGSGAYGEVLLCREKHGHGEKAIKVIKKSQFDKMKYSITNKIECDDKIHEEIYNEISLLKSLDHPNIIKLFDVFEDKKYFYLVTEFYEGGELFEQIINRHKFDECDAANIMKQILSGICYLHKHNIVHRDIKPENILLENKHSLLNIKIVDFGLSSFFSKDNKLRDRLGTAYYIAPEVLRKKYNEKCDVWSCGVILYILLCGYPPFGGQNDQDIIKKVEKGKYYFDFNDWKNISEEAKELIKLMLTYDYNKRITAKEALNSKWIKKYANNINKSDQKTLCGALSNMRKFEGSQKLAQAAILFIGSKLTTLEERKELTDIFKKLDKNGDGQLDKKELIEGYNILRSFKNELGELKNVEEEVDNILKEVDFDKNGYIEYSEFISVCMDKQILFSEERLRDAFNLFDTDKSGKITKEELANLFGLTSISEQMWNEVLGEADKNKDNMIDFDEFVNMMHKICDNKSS
# [6] = biological target: Plasmodium falciparum protein kinase 6 (PK6, PF3D7_1337100) (UniProt Q8IDW1); experiment: PfPK6 kinase inhibitors, biochemical, TCAMS library (AID 1159586; call rule not given here); settings: recombinant PfPK6, Kinase-Glo ATP depletion luminescence
# Chain of Plasmodium falciparum protein kinase 6 (PK6, PF3D7_1337100) (Q8IDW1 1-305): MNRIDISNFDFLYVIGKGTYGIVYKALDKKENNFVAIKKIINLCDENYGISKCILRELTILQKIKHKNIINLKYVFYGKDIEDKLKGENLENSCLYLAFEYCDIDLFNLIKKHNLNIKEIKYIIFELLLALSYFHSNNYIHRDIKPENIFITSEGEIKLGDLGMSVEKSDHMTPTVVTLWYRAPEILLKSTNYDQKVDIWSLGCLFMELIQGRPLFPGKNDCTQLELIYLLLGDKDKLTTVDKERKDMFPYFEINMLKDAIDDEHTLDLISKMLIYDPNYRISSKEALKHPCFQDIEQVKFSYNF
# [7] = biological target: Protein kinase 7 (PK7), Plasmodium falciparum 3D7 (PF3D7_0213400) (UniProt Q7YTF7); experiment: inhibition of Plasmodium PK7 catalytic activity – biochemical, TCAMS antimalarial set, Kinase-Glo luminescence (AID 1159587; call rule not given here); settings: recombinant PfPK7, Kinase-Glo ATP depletion luminescence
# Chain of Protein kinase 7 (PK7), Plasmodium falciparum 3D7 (PF3D7_0213400) (Q7YTF7 1-343): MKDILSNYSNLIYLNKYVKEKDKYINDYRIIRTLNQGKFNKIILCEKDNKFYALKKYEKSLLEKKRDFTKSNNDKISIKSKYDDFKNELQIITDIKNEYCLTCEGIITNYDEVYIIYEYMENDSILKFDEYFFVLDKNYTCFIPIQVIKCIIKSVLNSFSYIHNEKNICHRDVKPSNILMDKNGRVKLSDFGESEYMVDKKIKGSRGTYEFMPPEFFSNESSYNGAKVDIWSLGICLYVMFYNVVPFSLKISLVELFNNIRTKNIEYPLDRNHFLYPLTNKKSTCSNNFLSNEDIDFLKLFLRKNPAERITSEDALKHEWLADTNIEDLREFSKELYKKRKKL
# [8] = biological target: Calcium-dependent protein kinase 4 (Plasmodium falciparum (isolate 3D7)) (UniProt Q8IBS5); experiment: PfCDPK4 kinase inhibitors, biochemical, TCAMS library (AID 1159588; cut-off not given, nearly all actives have IC50 up to about 0.91 µM); settings: recombinant PfCDPK4, Kinase-Glo ATP depletion luminescence
# Chain of Calcium-dependent protein kinase 4 (Plasmodium falciparum (isolate 3D7)) (Q8IBS5 whole entry, looked up): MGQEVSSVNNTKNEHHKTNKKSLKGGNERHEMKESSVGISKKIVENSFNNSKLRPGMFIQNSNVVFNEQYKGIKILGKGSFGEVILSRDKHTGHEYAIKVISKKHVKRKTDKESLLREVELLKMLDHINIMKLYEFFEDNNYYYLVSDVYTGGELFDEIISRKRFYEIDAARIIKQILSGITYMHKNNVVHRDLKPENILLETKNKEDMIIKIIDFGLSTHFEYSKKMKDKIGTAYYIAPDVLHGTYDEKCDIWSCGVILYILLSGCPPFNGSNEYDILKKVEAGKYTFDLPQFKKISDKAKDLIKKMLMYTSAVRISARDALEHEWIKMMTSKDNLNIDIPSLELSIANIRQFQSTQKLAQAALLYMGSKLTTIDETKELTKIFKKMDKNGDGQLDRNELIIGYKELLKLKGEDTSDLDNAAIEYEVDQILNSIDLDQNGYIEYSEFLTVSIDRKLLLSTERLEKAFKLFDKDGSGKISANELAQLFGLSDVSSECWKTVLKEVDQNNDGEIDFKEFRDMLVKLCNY
# [9] = LFS_MB_1R medulloblastoma cell growth inhibition, synergistic combos for chromothripsis tumors, cisplatin or BGB combos (AID 1671452); settings: LFS_MB_1R medulloblastoma cells, stronger effect = higher value;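 further: cells exposed for 96 hours before readout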
# [10] = CRL2098 osteosarcoma cell growth inhibition, synergistic combos for chromothripsis tumors, BGB or cisplatin IC20 combos (AID 1671454); settings: CRL2098 osteosarcoma cells, drug combinations, stronger effect = higher value;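 further: cells exposed for 96 h before readout; 0% = vehicle DMSO and 100% = killing by high DMSO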
# [11] = HD-MB03 medulloblastoma cell growth inhibition, synergistic combos for chromothripsis tumors, BGB or cisplatin IC20 combos (AID 1671455; in the data active means inhibition above about 83%;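 further: 0% = vehicle DMSO and 100% = high DMSO as cytotoxic control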); settings: HD-MB03 medulloblastoma cells, stronger effect = higher value
# [12] = UWB1.289 ovarian carcinoma cell growth inhibition, synergistic combos for chromothripsis tumors, BGB or cisplatin combos (AID 1671456); settings: UWB1.289 ovarian carcinoma cells, stronger effect = higher value;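 further: cells exposed to compound for four days; 0% = vehicle DMSO and 100% = killing by high DMSO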
# [13] = LFS_MB_2R medulloblastoma cell growth inhibition, synergistic combos for chromothripsis tumors, cisplatin combos (AID 1671457); settings: LFS_MB_2R medulloblastoma cells, stronger effect = higher value;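 further: cells exposed to compound for four days before readout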
# [14] = MDA-MB-436 breast carcinoma cell growth inhibition, synergistic combos for chromothripsis tumors, BGB or cisplatin combos (AID 1671458; call rule not given here;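 further: cells exposed for 96 hours; 0% = vehicle DMSO and 100% = killing by high DMSO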); settings: MDA-MB-436 breast carcinoma growth inhibition, drug combinations, stronger effect = higher value
# [15] = UWB1.289_BRCA1 ovarian cancer growth, cell-based, BGB or cisplatin combinations (AID 1671459); settings: UWB1.289 BRCA1 ovarian carcinoma, drug combinations, stronger effect = higher value
# [16] = human astrocyte viability loss, single and combined drugs, cytotoxicity control for chromothriptic childhood tumor combination screen, cell-based, BGB or cisplatin IC20 combos (AID 1671460); settings: Human astrocytes, drug combinations, stronger effect = higher value;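 further: cells exposed to compounds for 96 hours before viability readout; 0% = vehicle and 100% = killing control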
# [17] = growth inhibition of BT084 medulloblastoma cells, cell-based, ICGC_MB145, cisplatin and BGB IC40 combos (AID 1671461); settings: drug combinations, stronger effect = higher value;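 further: cells exposed to drugs for 96 hours; 0% = vehicle DMSO and 100% = high DMSO full killing control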
# [18] = growth inhibition of RCMB18 medulloblastoma cells, cell-based, cisplatin and BGB IC40 combos (AID 1671462); settings: stronger effect = higher value;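 further: cells exposed to compound for four days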
# [19] = growth inhibition of CRL1545 osteosarcoma cells, cell-based, cisplatin and BGB IC20 combos (AID 1671464); settings: stronger effect = higher value;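 further: cells exposed to compound for 96 hours before readout; 0% = vehicle DMSO and 100% = high DMSO killing control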
# [20] = measured here: combination with cisplatin, at 0.5 µM
# [21] = measured here: combination with cisplatin, at 5 µM
smiles,measurement,setting,value
Cc1cccc(Nc2cc(Cl)nc(SCC(=O)O)n2)c1C,fold fluorescence,[1],4.05 (inactive)
COCCCOc1ccnc(CS(=O)c2nc3ccccc3[nH]2)c1C (centres undefined),z-score,[2],0.22 (inactive)
CN1CCN(C2=Nc3cc(Cl)ccc3Nc3ccccc32)CC1,fold fluorescence,[1],11 [at 153 µM] (inactive)
CC(C)(C)NCC(O)c1ccc(O)c(CO)c1 (centres undefined),z-score,[2],-0.605 (inactive)
O=C(O)CCc1nc(-c2ccccc2)c(-c2ccccc2)o1,z-score,[2],0.876 (inactive)
O=C(CCCN1CCC(O)(c2ccc(Cl)cc2)CC1)c1ccc(F)cc1,z-score,[2],-0.0752 (inactive)
NC(=O)c1cccnc1,z-score,[2],1.84 (inactive)
COc1cc(Cc2cnc(N)nc2N)cc(OC)c1OC,growth inhibition,[3],2% (inactive)
same,inhibition,[4],0% (inactive)
same,outcome,[5],inactive
same,outcome,[6],inactive
same,outcome,[7],inactive
same,outcome,[8],inactive
N=c1nc(N2CCCCC2)cc(N)n1O,fold fluorescence,[1],4.24 [at 238.9 µM] (inactive)
CN1C(=O)CC[C@H]1c1cccnc1,z-score,[2],-0.371 (inactive)
CN(C)C(=O)C(CCN1CCC(O)(c2ccc(Cl)cc2)CC1)(c1ccccc1)c1ccccc1,fold fluorescence,[1],10.1 [at 104.8 µM] (inactive)
COc1ccc2cc([C@H](C)C(=O)O)ccc2c1,z-score,[2],-0.354 (inactive)
CCCC(CCC)C(=O)O,inhibition,[9]; at 0.5 µM,-27.6% (inactive) and -16.5% (inactive)
same,inhibition,"[9]; measured here: combination with BGB IC40, at 0.05 µM",-35.5% and -12.1%
same,inhibition,[9]; [20],-35% and -39.3%
same,inhibition,[9]; [21],2.7% and -48.1%
same,inhibition,[10]; at 0.5 µM,-45.4% (inactive) and -15.9% (inactive)
same,inhibition,"[10]; measured here: combination with BGB at IC20, at 0.5 µM",-45.9% and -23.5%
same,inhibition,"[10]; measured here: combination with cisplatin at IC20, at 0.5 µM",-34.5% and 0.202%
same,inhibition,[11]; at 0.5 µM,-15.1% (inactive) and -0.6% (inactive)
same,inhibition,"[11]; measured here: combo with BGB at IC20, at 0.5 µM",-17% and -10.3%
same,inhibition,"[11]; measured here: combo with cisplatin at IC20, at 0.5 µM",-14.1% and 6.37%
same,inhibition,[12]; at 0.5 µM,-4.81% (inactive) and 13.2% (inactive)
same,inhibition,"[12]; measured here: inhibition with BGB combination, at 0.05 µM",-26.3% and 5.38%
same,inhibition,"[12]; measured here: inhibition with cisplatin combination, at 0.05 µM",-23.4% and 27.8%
same,inhibition,[13]; at 0.5 µM,-16.9% (inactive) and 1.18% (inactive)
same,inhibition,[13]; [20],-15.6% and 6.48%
same,inhibition,[13]; [21],-69.4% and 11.4%
same,inhibition,[14]; at 0.5 µM,-30.4% (inactive) and 1.93% (inactive)
same,inhibition,"[14]; measured here: BGB combination, at 0.5 µM",-29.6% and 4.62%
same,inhibition,"[14]; measured here: BGB combination, at 5 µM",-20.8% and 1.95%
same,inhibition,"[14]; measured here: cisplatin combination, at 0.5 µM",-40.6% and 3.21%
same,inhibition,"[14]; measured here: cisplatin combination, at 5 µM",-25.9% and 1.52%
same,inhibition,"[15]; BGB combination, concentration series, at 5 µM",-15.2% and 3.45%
same,inhibition,[15]; at 0.5 µM,-19% (inactive) and 7.15% (inactive)
same,inhibition,"[15]; cisplatin combination, concentration series, at 5 µM",0.227% and -13.4%
same,inhibition,[16]; at 0.5 µM,-9% (inactive) and 2.09% (inactive)
same,inhibition,"[16]; measured here: combo with BGB IC20, at 0.5 µM",-11% and 1.03%
same,inhibition,"[16]; measured here: combo with cisplatin IC20, at 0.5 µM",0.797% and 9.29%
same,inhibition,[17]; at 0.5 µM,-33.9% (inactive) and -3.36% (inactive)
same,inhibition,"[17]; cisplatin combination, at 0.5 µM",-10.5% and -11.6%
same,inhibition,"[17]; cisplatin combination, at 5 µM",-5.4% and -1.37%
same,inhibition,"[17]; measured here: BGB IC40 combination 0.05 uM, at 0.05 µM",-20.5% and -59.5%
same,inhibition,"[17]; single agent, at 5 µM",-18.9% and -8.84%
same,inhibition,[18]; at 0.5 µM,-2.59% (inactive) and -3.82% (inactive)
same,inhibition,"[18]; cisplatin combo, at 5 µM",-12% and -15.7%
same,inhibition,"[18]; measured here: BGB IC40 combination, at 0.05 µM",-2.36% and -1.73%
same,inhibition,[18]; [20],10.5% and -4.92%
same,inhibition,"[18]; single agent, at 5 µM",-25.2% and -0.151%
same,inhibition,[19]; at 0.5 µM,-19.7% (inactive) and -18.9% (inactive)
same,inhibition,"[19]; measured here: with BGB IC20 combination, at 0.5 µM",-18.4% and -23.1%
same,inhibition,"[19]; measured here: with cisplatin IC20 combination, at 0.5 µM",-23.1% and -18.8%
same,inhibition,"[19]; single agent, at 0.05 µM",-52.6% and 9%
same,inhibition,"[19]; single agent, at 5 µM",8.56% and -31.8%
